# In all, about 33,000 sequences were measured (“E-score (-0.5 to 0.5)”: median about -0.012, highest 2% from about 0.27 on). Shown is part of a subset that was picked to be rich in the highest values.
# Molecular target: T1, Vhr1 (UniProt P40522)
# T1 sequence: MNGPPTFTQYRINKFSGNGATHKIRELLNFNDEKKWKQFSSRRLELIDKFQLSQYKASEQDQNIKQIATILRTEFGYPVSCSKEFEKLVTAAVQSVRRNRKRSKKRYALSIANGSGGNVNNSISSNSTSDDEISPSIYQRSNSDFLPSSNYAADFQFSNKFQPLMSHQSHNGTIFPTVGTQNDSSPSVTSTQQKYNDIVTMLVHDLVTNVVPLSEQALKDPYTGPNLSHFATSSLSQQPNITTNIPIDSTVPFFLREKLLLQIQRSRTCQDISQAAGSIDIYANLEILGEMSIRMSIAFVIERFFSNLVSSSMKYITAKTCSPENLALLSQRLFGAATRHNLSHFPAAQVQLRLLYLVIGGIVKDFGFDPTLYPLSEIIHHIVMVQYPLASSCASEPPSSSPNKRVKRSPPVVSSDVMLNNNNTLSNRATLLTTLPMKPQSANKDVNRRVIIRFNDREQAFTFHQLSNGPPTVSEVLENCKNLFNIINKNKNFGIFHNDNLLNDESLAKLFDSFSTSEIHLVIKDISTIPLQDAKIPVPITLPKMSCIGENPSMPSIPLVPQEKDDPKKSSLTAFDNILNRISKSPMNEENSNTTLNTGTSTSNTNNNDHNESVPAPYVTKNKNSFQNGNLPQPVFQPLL
# Assay: PBM E-score (8-mer binding enrichment) (E-score (-0.5 to 0.5)); higher = stronger / more preferred TF binding
# Conditions: protein concentration: 200 nM; construct: GST-full length
# Method: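 Universal 'all 10-mer' protein binding microarrays (Agilent AMADID 015681) probed with GST-tagged S. cerevisiae TFs (full-length or DBD) made by in vitro transcription/translation (PURExpress), about 100-200 nM. Bound TF was detected with fluorescent anti-GST. Each ungapped 8-mer (which stands for itself and its reverse complement) is scored by the PBM enrichment score (E-score), a modified Wilcoxon-Mann-Whitney statistic from -0.5 to +0.5, computed with the Universal PBM Analysis Suite. Scale: above 0.35 generally sequence-specific binding.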
row,Sequence,PBM E-score
1,GACAGACA,0.294
2,CAAAGTTC,-0.0789
3,AGACTACT,0.216
4,CAGGGGCG,0.301
5,AAGAAAGC,-0.174
6,AGTCGACC,-0.0312
7,ACAGCTCC,0.0267
8,AAGCGATT,-0.0711
9,AGGCTGGC,0.00081
10,CGGAATTA,-0.193
11,AAGACTAC,0.122
12,CCTTAGAC,-0.16
13,CATCATAA,0.133
14,GGTCACTA,-0.0218
15,CCGTTTAG,-0.0628
16,ATATATAA,0.247
17,CATCATGA,0.276
18,GAGTCAGC,0.476
19,TAAGTACA,-0.0281
20,AACTCAGA,0.0696
21,CCCAACTC,0.134
22,ATCGTGAC,0.113
23,GCTAGTCC,-0.158
24,TAGAGTAA,-0.082
25,ACCATGTA,0.261
26,AGGTTCAA,0.0239

row,Sequence,PBM E-score
1,AGTGTACG,0.163
2,GACTTGAA,-0.152
3,TACCGTCA,-0.0775
4,AATGATTC,0.406
5,AATCACGT,0.225
6,GACGACGC,-0.049
7,GCCGCCCC,0.0606
8,CTGGAGTA,-0.0097
9,ACTCATTC,0.367
10,AGCGAGTC,0.275
11,GCTCTCAA,-0.0323
12,CTTGCGGC,-0.0654
13,AAGGCTCC,-0.172
14,TAGCCTGA,0.0109
15,CCACCTCG,-0.085
16,AATTGAGG,-0.233
17,GGATTTGA,-0.0695
18,CAGAACAG,0.066
19,CTAGCTGA,0.0125
20,CGTGAGTA,0.21
21,GCCCGCCA,0.13
22,AATGCTAC,0.072
23,AGGTCGTA,0.107
24,AGTATGAC,0.311
25,CAGTACCG,0.0537
26,GTGATATA,0.0452

row,Sequence,PBM E-score
1,TAAGCCTA,-0.259
2,CGACTACA,0.272
3,CGTTAGTC,0.132
4,CCCAACAG,-0.0293
5,CTGAGATA,-0.128
6,AACTGAGG,-0.0666
7,CCATCATA,0.0955
8,CGACTGTC,0.102
9,AGCAAATA,-0.0751
10,CCCGACTC,0.426
11,CCCTCTAC,-0.113
12,AGACTCAC,0.399
13,ACGGACTC,-0.0189
14,ATCTCAGA,0.00554
15,CCGAGTCC,0.144
16,GACGAGAC,-0.0155
17,ACATGACT,0.446
18,TGGTCCAA,-0.0804
19,GCCGCCAC,-0.0771
20,CAGGGTCG,0.025
21,AAGTACTC,0.0478
22,CAGAATCA,0.313
23,ACTACCAA,0.163
24,CCCGACCC,0.123
25,CGAGAGCG,-0.118
26,GATGCTGA,0.0169

row,Sequence,PBM E-score
1,GACGAGTC,0.276
2,AGTCAAGG,0.196
3,TATAGGAA,0.0238
4,GTCAATCA,0.221
5,CCCCATGA,0.0682
6,ACTTTTAT,-0.304
7,GGAATCCC,0.034
8,ATTATACC,0.112
9,ACGGTAGT,0.125
10,ACCGACTG,0.177
11,ATGGAGTG,-0.0367
12,GGACGCTA,-0.324
13,CACTCAAC,0.0922
14,ATTACTCG,0.198
15,GAATCATC,0.437
16,GGTGGGGA,0.378
17,CTAAAACA,-0.0504
18,CGAGTTCC,0.0292
19,CGCGACCC,0.153
20,CATGAATC,0.31
21,ATCACAGC,0.182
22,GATTGACA,0.0916
23,ATAGTCAG,0.333
24,ACTCAGTC,0.314
25,GTCTGTAA,-0.0248
26,CACCCGTC,0.0428

row,Sequence,PBM E-score
1,TAGTTGAA,0.134
2,CGTGCTAA,-0.201
3,AACTGGCT,-0.204
4,CAGTCACG,0.365
5,ACACTAAA,0.238
6,GAGTGTTA,0.00822
7,CGCGGGCC,0.187
8,GCGATTGA,-0.121
9,ACTTCGGA,-0.00447
10,CACACACA,0.276
11,CCTATTAG,-0.167
12,GTTCTAAA,-0.164
13,ACAGGGTC,0.133
14,TGAGTCCA,0.3
15,GTAATCAC,0.198
16,ATTCACGG,0.0271
17,CTCACACA,0.299
18,ACCCTATG,0.136
19,AATCACTG,0.374
20,ACGTTATG,-0.0459
21,ACTGGCCT,-0.135
22,ACTATCAA,0.112
23,GCCACTCC,0.205
24,ACCCACCT,0.0548
25,ATGCATAG,0.013
26,CGTCGCGC,0.0614

row,Sequence,PBM E-score
1,ATGACTCG,0.457
2,CTCGACTA,0.163
3,AGGTGACA,0.0488
4,CTCCCGCC,0.0303
5,CGTACTCC,-0.0124
6,GGTTGTGA,0.143
7,CTGACTCC,0.47
8,GATTCGCC,0.105
9,GACCCAGA,0.0388
10,GAGTCCGC,0.224
11,GCCTCAAA,-0.0409
12,ACTCATTG,0.196
13,CTGAATCC,0.224
14,CGGACTCA,0.381
15,AAGAGGTA,0.0122
16,ACTGATTA,0.147
17,GCTGTCAA,-0.125
18,ATAATATG,0.206
19,GTATCATA,0.288
20,CGAACCAG,0.0659
21,CCTGTGGA,-0.166
22,ACAGCTGG,-0.119
23,ACGAACCC,-0.119
24,AATGATCA,0.0798
25,ATGACTTA,0.349
26,CCACACCC,0.197

row,Sequence,PBM E-score
1,CCTCTCGA,-0.142
2,CCGACTAC,0.269
3,CGGAATCA,0.412
4,CGGTCACA,0.0193
5,AGTGACCG,-0.117
6,GGTAGTAA,-0.193
7,CAACATGA,0.3
8,GCTGGGAA,0.0455
9,GTCTGAAA,-0.0548
10,ATTCATTC,0.165
11,GTTCAAAC,-0.0829
12,CGTCGGCA,0.044
13,AGAGACTC,0.222
14,ACCCATGA,0.287
15,GATTCCGC,0.216
16,ATCATGCG,0.283
17,GCTTTATA,-0.261
18,CAGATCAG,-0.112
19,ATCAGTCA,0.306
20,ATTAGTTG,0.0201

# From the supplement of paper PMC3334620
